Data taken from PubChem BioAssay AID1117264 (The Scripps Research Institute Molecular Screening Center, 2014).
The whole screen tested about 89,000 compounds, of which about 440 (0.49%) were called active. The sample holds actives, similar compounds and a random draw of the others, so the mix is not that of the screen.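 The calls were made as follows: active = inhibition above the mean inhibition across all screened compounds plus 3 SD (cut at about 11% in these data); inactive = the rest.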

target: RNA-editing ligase 1, mitochondrial (Trypanosoma brucei brucei) (UniProt P86926); experiment: T. brucei editing ligase REL1 blockade – biochemical, FRET fluorescence, primary screen (AID 1117264); conditions: TbREL1 RNA ligation, at 9.66 µM, hits give high values;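 also: 0% = plate median of test wells and 100% = NSC42067 control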
Sequence (P86926 whole entry, looked up): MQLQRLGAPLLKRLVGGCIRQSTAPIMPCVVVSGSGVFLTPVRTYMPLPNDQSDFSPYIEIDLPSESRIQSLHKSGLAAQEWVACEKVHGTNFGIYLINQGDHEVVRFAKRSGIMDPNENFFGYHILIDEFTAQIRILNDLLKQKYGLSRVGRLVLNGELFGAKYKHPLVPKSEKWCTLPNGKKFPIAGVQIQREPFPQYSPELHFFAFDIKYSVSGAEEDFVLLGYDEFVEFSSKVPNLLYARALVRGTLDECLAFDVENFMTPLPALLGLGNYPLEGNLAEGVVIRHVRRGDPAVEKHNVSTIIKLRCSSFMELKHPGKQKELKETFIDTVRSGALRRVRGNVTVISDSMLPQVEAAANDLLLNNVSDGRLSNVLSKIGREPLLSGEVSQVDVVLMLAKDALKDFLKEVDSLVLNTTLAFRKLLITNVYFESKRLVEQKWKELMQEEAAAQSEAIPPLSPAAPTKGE

SMILES | inhibition
COC(=O)[C@@]12CCCCC=C1N(CCc1ccc(Cl)cc1)C(=O)[C@H]2CC(=O)NCc1ccc(OC)c(OC)c1 | -3.3% (inactive)
CC(C)(C)OC(=O)c1c(N)n(CCCN2CCCC2=O)c2nc3ccccc3nc12 | -0.01% (inactive)
COc1c(O)cc2oc(-c3ccc(O)c(O)c3)cc(=O)c2c1O | 29.5% (active)
COc1ccc(Br)c(Cn2c(C)c(C(=O)NCc3cccs3)sc2=O)c1 | 2.25% (inactive)
COc1ccc(S(=O)(=O)N2CCOCC2)cc1NC(=O)CC1CC2CCC1C2 (stereo not drawn) | -2.41% (inactive)
O=C(O)COCC(=O)NCc1csc2ccc(Cl)cc12 | 2.32% (inactive)
CC(C)C[C@H]1CN=C(Nc2ccccc2)N1CC1CCCCC1 | 4.52% (inactive)
CC1(C)CC(N2CCN(C(c3ccccc3)c3ccccc3)CC2)=CC(=[N+]2CCCCC2)C1 | 20.5% (active)
Cc1nc2ccc(C(=O)N3CCN(C(=O)C(C)(C)C)CC3)cc2n1C1CCCC1 | -0.3% (inactive)
COC(=O)c1c(C)c(C)nc(N)c1C#N | -2.53% (inactive)
CCCCN(C1CCS(=O)(=O)C1)S(=O)(=O)c1ccc(C(C)C)cc1 (stereo not drawn) | 0.44% (inactive)
Cc1c(S(=O)(=O)NC(C)c2ccccc2)c(=O)n(C)c(=O)n1C (stereo not drawn) | 0.77% (inactive)
C=CCn1c(=S)[nH]c2scc(-c3ccco3)c2c1=O | 20.5% (active)
COc1cccc(CNC(=O)C2CCCN(c3ncnc4c3nc3n4CCCCC3)C2)c1 (stereo not drawn) | 0.12% (inactive)
COC(=O)C1=C(C)N(Cc2cccc(C(F)(F)F)c2)C(=NCc2cccc(C(F)(F)F)c2)NC1c1ccccc1C(F)(F)F (stereo not drawn) | 17.6% (active)
CCC(C(=O)OC)n1cnc2scc(-c3ccc(C)cc3)c2c1=O (stereo not drawn) | 2.37% (inactive)
O=C(CSc1ccc([N+](=O)[O-])cn1)Nc1ccc(N2CCOCC2)c(Cl)c1 | 4.47% (inactive)
Cc1nc(Cl)c(C#N)c2c1CCCC2 | 8.75% (inactive)
O=C(Nc1ccccc1N1CCN(C(=O)c2ccccc2)CC1)c1ccco1 | -1.42% (inactive)
O=C(NC1CCCCC1)C1CCCN(S(=O)(=O)c2ccc(Br)s2)C1 (stereo not drawn) | 1.07% (inactive)
Cc1cccc(N2CCN(C(c3ccccc3)c3nnnn3CC3CCCO3)CC2)c1C (stereo not drawn) | -2.64% (inactive)
COc1ccc([N+](=O)[O-])cc1N(CC(=O)Nc1ccccc1C(=O)N1CCOCC1)S(C)(=O)=O | -1.27% (inactive)
O=[N+]([O-])c1ccc2c(c1)C(O)n1nc(-c3ccccc3)nc1S2 (stereo not drawn) | 5.85% (inactive)
O=C(Nc1ccon1)c1nc[nH]c1C(=O)NCc1ccccc1 | 5.43% (inactive)
COC(=O)[C@@]12CCCCC3=C1N(CCC3)C(=O)[C@H]2CC(=O)NCc1cccc2ccccc12 | -3.03% (inactive)
COc1cc(/C=C/C(=O)n2cnc3ccccc32)cc(OC)c1OC | 12% (active)
Nc1ccc2nc3c(=O)[nH]c(=S)[nH]c3nc2c1 | 50.5% (active)

SMILES | inhibition
COC(=O)C1=C(C)N(Cc2ccccc2)C(=NCCCOC(C)C)N[C@H]1c1ccccc1 | 8.47% (inactive)
O=C(NN=Cc1ccc([N+](=O)[O-])cc1)C1CC1 | -3.07% (inactive)
COc1cccc(NC(=O)CCNS(=O)(=O)c2ccc3c(c2)oc(=O)n3C)c1 | 3.31% (inactive)
Cc1cccc(NC(=S)N2CCCC(c3nc4ccccc4[nH]3)C2)c1 (stereo not drawn) | -6.41% (inactive)
CC(C)C[C@@H](CO)N1CCN(Cc2ccc(O)cc2)CCC1=O | -1.07% (inactive)
Cc1cc(NC(=O)CN2C(=O)NC(C)(CCc3ccccc3)C2=O)no1 (stereo not drawn) | 0.2% (inactive)
Cc1ccc(NC(=O)Cn2cccc2C2=NC(c3ccccc3)CO2)c(C)c1 (stereo not drawn) | -0.96% (inactive)
O=C1NC[C@H](Cc2ccc(O)cc2)N(C[C@H]2CCCN2C[C@H](Cc2ccccc2)N2C[C@H](Cc3ccccc3)N(CCc3ccccc3)C(=O)C2=O)C1=O | -1.45% (inactive)
CCNc1nc(Oc2ccc(C(=O)OC)cc2)nc(N2CCOCC2)n1 | 3.37% (inactive)
CC(C)NC(=O)C1(C)CCCCN1Cc1cccc(C(F)(F)F)c1 (stereo not drawn) | -3.05% (inactive)
O=C(CCCCCN1C(=O)C2C3C=CC(C3)C2C1=O)Nc1ccccn1 (stereo not drawn) | -1.93% (inactive)
CCc1ccc(N(CC(=O)NCc2cccnc2)S(=O)(=O)c2ccccc2)cc1 | -1.98% (inactive)
N#Cc1ccc(C2N=C(c3ccccc3)NO2)cc1 (stereo not drawn) | 9.48% (inactive)
C=CCNC(=S)NNC(=O)c1cc(Cl)ccc1OC | -1.18% (inactive)
O=C(NCc1ccccc1)C1CCN(C(=O)Cc2ccccc2)CC1 | 0.8% (inactive)
CSCCC(NC(=O)COc1ccccc1)C(=O)Nc1ccc(C)cc1 (stereo not drawn) | -0.75% (inactive)
CCOC(=O)N1CCN(C(=O)c2ccccc2N(Cc2ccccc2)S(=O)(=O)c2ccc(OC)cc2)CC1 | -1.48% (inactive)
CCOc1ccc(NC(=O)CN(C)CC(=O)NC(C)c2ccccc2)cc1OCC (stereo not drawn) | 2.99% (inactive)
Cc1nc(C)c(C(=O)Nc2cccc(C)c2C)o1 | -2.18% (inactive)
CC(=O)Nc1ccc(-c2csc(NC=C3C(=O)OC(C)(C)OC3=O)n2)cc1 | 0.47% (inactive)
Nc1nonc1-n1nnc(C(=O)N/N=C/C2CCCCC2)c1-c1ccccc1 | 2.56% (inactive)
CCN(C(=O)CSc1nnc(-c2ccc(OC(F)F)cc2)n1N)C1CCS(=O)(=O)C1 (stereo not drawn) | -0.55% (inactive)
COc1cccc(CNC(=O)CNS(=O)(=O)c2ccc3nc(C)sc3c2)c1OC | -4.98% (inactive)
CC(C)(C)C1C/C(=C/c2ccco2)C(=O)/C(=C/c2ccco2)C1 (stereo not drawn) | 32.6% (active)
COC(=O)c1cc(S(=O)(=O)N2CCN(C(=O)C3CCCO3)CC2)cn1C (stereo not drawn) | 0.88% (inactive)
Cc1cccc(Nc2nnc(SCC(=O)c3c(N)n(C4CC4)c(=O)[nH]c3=O)s2)c1C | 1.72% (inactive)
